{"source": "PubChem BioAssay (NCATS)", "note": "Results filed as inconclusive are left out. Values without a mark were called inactive. Active and inactive are the calls of the source. The call rests on the fitted dose curve.", "data": [{"target": "Retinoic acid receptor RXR-alpha (Homo sapiens) (UniProt P19793)", "sequence (P19793 whole entry, looked up)": "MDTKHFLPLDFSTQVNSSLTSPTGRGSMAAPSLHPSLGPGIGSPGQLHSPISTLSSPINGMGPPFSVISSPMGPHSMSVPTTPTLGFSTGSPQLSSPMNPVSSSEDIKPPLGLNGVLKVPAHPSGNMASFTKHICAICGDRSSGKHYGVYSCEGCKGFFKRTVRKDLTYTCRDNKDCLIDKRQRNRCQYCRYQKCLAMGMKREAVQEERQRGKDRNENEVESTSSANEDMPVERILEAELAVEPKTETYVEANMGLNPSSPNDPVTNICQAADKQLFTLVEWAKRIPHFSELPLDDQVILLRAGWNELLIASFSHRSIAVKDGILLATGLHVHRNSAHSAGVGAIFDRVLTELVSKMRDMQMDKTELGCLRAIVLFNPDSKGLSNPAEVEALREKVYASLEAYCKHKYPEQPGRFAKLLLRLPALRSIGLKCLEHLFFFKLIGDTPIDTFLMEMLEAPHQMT", "assay": "qHTS assay for small molecule agonists of retinoid X receptor alpha signaling (AID 588544)", "settings": "HEK293T RXRa-UAS-bla, beta-lactamase reporter, 18 h; series mostly up to 76.7 µM; activation: at the top concentration", "from_the_text": "NIH Chemical Genomics Center [NCGC] U.S. Environmental Protection Agency [EPA] National Institutes of Environmental Health Sciences [NIEHS] National Toxicology Program [NTP] NCGC Assay Overview The Retinoid X receptor (RXR), a nuclear hormone receptor is expressed in liver, spleen, placenta, epidermis, central nervous system. These receptors are able to form homo and heterodimers with other nuclear receptors and due to this heterodimerizing ability, RXR functions as master regulators producing diverse physiological effects. Three subtypes of RXR exist; alpha, beta and gamma. Retinoid X receptor alpha (RXR-alpha) has potential roles in metabolic signaling pathways, skin alopecia, dermal cysts, cardiac development, insulin sensitization etc. Therefore screening environmental chemicals on RXR-alpha signaling can be used for the studies focused on such therapeutic applications.\nNCGC Assay Protocol Summary Using a beta-lactamase reporter-gene under control of Retinoid X receptor--alpha (RXR-alpha) response element, a cell-based assay [GeneBLAzer (RXR-alpha -UAS-bla assay developed by Invitrogen] was used to measure RXR-alpha ligands signaling. GeneBLAzer RXR-alpha -UAS-bla HEK293T cells were used with assay medium containing 2% charcoal-stripped FBS. The assay was performed in clear bottom black Greiner 1536-well plates. 9-cis-retinoic acid was used in the screen as the positive control. Library compounds were measured for their ability to stimulate the reporter gene activity. Compounds were screened in a titration series in 1536-well format. The fluorescence intensity (405 nm excitation, 460/530 nm emission) was measured using an EnVision plate reader. Data was normalized relative to 9-cis-retinoic acid control (500 nM, 100%), and DMSO only wells (basal, 0%). Concentration-response titration points for each compound were fitted to the Hill equation yielding concentrations of half-maximal stimulation (EC50) and maximal response (efficacy) values. qHTS protocol for RXR-alpha beta-lactamase assay in agonist mode [Step] [Parameter] [Value] [Description] 1. Reagent; 6 uL; 2500 cells/well 2. Incubation; 37 C for 4 hrs 3. Compounds; 23 nL; 0.59 nM to 92 uM 4. Controls (9-cis-retinoic acid); 23 nL, - One column with dose response, start 38 uM, 1:3 dilutions in duplicates - Final concentrations of 500 nM and 50 nM in two columns 5. Incubation; 37 C for 18 hrs 6. Detection reagent; 1 uL of CCF4-dye 7. Incubation; RT for 2 hrs 8. Detection; Fluorescence; Envision plate reader", "units": {"activation": "%"}, "values": [{"compound": "COc1ccc(C)cc1N", "activation": 3.58}, {"compound": "CC(=O)OC1CC(C)OC(C)O1", "note": "(stereo not given)", "Potency": "inactive"}, {"compound": "CCNC(=S)NCC", "activation": 1.53}, {"compound": "C[Si](C)(C)Cl", "activation": -6.45}, {"compound": "CC(C)S", "activation": 1.34}, {"compound": "CCCCOC(=O)COc1ccc(Cl)cc1Cl", "Potency": "inactive"}, {"compound": "Nc1ccc(N)c(Cl)c1", "activation": -14.5}, {"compound": "CCCCC(CC)COCCCN", "note": "(stereo not given)", "activation": 1.33}, {"compound": "S=C(NC1CCCCC1)NC1CCCCC1", "activation": -10.4}, {"compound": "CCCCCCc1ccc(-c2ccc(C#N)cc2)cc1", "activation": 6.83}, {"compound": "O=CC(=O)c1ccccc1", "activation": -5.84}, {"compound": "Nc1ccc(N=Nc2ccccc2)c(N)c1", "activation": -8.26}, {"compound": "O=C(O)c1ccc([N+](=O)[O-])cc1", "Potency": "inactive"}, {"compound": "c1ccncc1", "activation": -0.103}, {"compound": "Oc1cc(Cl)cc(Cl)c1Cl", "activation": -6.16}, {"compound": "Cc1ccc2ccc3cccc4ccc1c2c34", "activation": 9.55}, {"compound": "CC(=O)Nc1cccc(C)c1", "activation": -1.95}, {"compound": "COc1cc(-c2ccc(N=C=O)c(OC)c2)ccc1N=C=O", "activation": 14.1}, {"compound": "Cc1cc(-c2ccc(N=Nc3cc(S(=O)(=O)O)c4ccccc4c3N)c(C)c2)ccc1N=Nc1cc(S(=O)(=O)O)c2ccccc2c1N", "activation": 12.3}, {"compound": "CC(=O)OCc1ccc2c(c1)OCO2", "activation": -10.6}, {"compound": "C=CC(=O)OCCCCCCOC(=O)C=C", "activation": -29}, {"compound": "O=C(O)/C=C/c1ccc(/C=C/C(=O)O)cc1", "activation": -1.14}, {"compound": "CC(=O)c1ccc(Cl)c(Cl)c1Cl", "activation": -0.0286}, {"compound": "CC(C)COC(=O)COc1cc(Cl)c(Cl)cc1Cl", "activation": 7.72}, {"compound": "Oc1ccc(O)c2c(O)cccc12", "activation": 16.1}, {"compound": "O=c1[nH]ncc2ccccc12", "activation": 1.7}, {"compound": "C=CC(=O)CC", "activation": 7.6}, {"compound": "NC(=O)c1ccc([N+](=O)[O-])cc1", "activation": 8.89}, {"compound": "OC1CCCCC1", "activation": -1.11}, {"compound": "C=C(C#N)C(=O)OCC", "activation": -11.1}, {"compound": "CCOC(=O)C1OC1c1ccccc1", "note": "(stereo not given)", "activation": -8.23}, {"compound": "CC(CCC(=O)O)(c1ccc(O)cc1)c1ccc(O)cc1", "Potency": "inactive"}, {"compound": "CCCC(=O)OC(=O)CCC", "Potency": "inactive"}, {"compound": "O=[N+]([O-])c1cc(N(CCO)CCO)ccc1NCCO", "Potency": "inactive"}, {"compound": "C1CCCNCC1", "activation": -0.926}, {"compound": "CC(=O)CC(=O)Nc1ccccc1", "Potency": "inactive"}, {"compound": "O=[N+]([O-])c1ccccc1Nc1ccccc1", "activation": -3.89}, {"compound": "Oc1ccc2c(c1)OCO2", "activation": 10.5}, {"compound": "CCCCCCCCOc1ccc(C(=O)O)cc1", "Potency": "39.8 µM (active)"}, {"compound": "CCCCCCCC/C=C\\CCCCCCCC(=O)N(CCO)CCO", "activation": -9.77}]}]}
